{"source": "PubChem BioAssay", "key": {"[1]": {"biological_target": "ATP-dependent translocase ABCB1 (Homo sapiens) (UniProt P08183)", "sequence (P08183 whole entry, looked up)": "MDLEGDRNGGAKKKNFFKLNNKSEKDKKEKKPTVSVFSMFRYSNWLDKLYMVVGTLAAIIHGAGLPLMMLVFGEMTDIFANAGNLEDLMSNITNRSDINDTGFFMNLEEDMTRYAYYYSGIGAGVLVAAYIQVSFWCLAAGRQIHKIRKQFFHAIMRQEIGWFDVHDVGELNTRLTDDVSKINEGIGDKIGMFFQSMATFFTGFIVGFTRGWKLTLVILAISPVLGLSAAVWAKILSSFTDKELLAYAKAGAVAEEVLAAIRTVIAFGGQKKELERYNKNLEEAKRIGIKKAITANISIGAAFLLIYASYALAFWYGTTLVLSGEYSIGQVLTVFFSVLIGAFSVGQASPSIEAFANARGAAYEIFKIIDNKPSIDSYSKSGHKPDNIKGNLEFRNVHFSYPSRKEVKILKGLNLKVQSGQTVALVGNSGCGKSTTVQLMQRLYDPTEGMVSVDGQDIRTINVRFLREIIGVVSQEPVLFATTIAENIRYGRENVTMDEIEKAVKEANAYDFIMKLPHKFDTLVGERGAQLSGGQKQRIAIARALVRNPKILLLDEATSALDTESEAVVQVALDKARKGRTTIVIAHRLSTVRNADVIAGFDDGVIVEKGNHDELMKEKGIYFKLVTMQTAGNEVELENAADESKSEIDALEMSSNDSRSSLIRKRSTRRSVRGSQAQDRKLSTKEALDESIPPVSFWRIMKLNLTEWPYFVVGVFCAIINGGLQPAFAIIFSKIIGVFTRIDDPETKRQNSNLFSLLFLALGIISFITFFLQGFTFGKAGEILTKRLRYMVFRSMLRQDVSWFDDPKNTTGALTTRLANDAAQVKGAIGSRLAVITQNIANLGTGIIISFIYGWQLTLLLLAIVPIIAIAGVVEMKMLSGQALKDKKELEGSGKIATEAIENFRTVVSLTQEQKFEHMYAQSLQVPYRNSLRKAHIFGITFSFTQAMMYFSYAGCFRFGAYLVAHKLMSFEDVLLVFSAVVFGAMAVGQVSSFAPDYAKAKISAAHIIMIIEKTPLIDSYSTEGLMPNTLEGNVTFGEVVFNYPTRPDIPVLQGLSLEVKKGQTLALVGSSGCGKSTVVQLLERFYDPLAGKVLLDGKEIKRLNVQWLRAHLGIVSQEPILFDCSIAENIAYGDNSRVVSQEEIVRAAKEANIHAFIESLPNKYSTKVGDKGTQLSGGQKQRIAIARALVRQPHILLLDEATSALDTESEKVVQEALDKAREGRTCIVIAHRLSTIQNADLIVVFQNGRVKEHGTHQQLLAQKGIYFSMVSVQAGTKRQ", "test": "P-glycoprotein substrate transport blockade – cell-based (AID 377; in the data active = fluorescence slope change above about 50%)", "settings": "MDR1-expressing cells, fluorescent substrate accumulation slope; stronger effect = higher value; concentration not given here"}, "[2]": {"test": "antimalarial activity against Dd2 strain (AID 2302;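 active = growth inhibition above 50% at the single 2 µM test dose, taken to imply half-maximal potency below 2 µM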;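 note: 0% = DMSO untreated growth and 100% = chloroquine plus artemisinin killed control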)", "settings": "P. falciparum Dd2 in RBCs, LDH growth readout, 72 h; at 2 µM; stronger effect = higher value"}, "[3]": {"biological_target": "L-lactate dehydrogenase (Plasmodium falciparum (isolate CDC / Honduras)) (UniProt Q27743)", "sequence (Q27743 whole entry, looked up)": "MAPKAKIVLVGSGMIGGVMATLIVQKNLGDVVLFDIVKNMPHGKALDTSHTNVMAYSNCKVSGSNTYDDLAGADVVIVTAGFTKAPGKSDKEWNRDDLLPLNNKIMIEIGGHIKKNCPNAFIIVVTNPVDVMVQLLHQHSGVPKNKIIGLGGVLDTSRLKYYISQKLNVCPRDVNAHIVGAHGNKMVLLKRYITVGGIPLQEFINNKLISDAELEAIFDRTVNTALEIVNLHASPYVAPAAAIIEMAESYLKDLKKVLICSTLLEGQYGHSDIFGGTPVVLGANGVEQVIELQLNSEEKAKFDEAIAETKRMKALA", "test": "PfLDH activity inhibition – cell lysate, 3D7 strain, counter-screen for P. falciparum growth inhibition project (AID 2304);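 note: 0% = vehicle and 100% = reference inhibitor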", "settings": "P. falciparum 3D7 crude extract, LDH APAD/NBT absorbance; at 2 µM; stronger effect = higher value"}, "[4]": {"test": "inhibition of 3D7 malaria parasite growth – strain 3D7 (AID 2306);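 note: 0% = DMSO wells and 100% = chloroquine plus artemisinin control wells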", "settings": "P. falciparum 3D7 erythrocytic growth, LDH absorbance, 72 h; at 2 µM; stronger effect = higher value"}, "[5]": {"test": "compounds altering circadian rhythm period length – cell-based, LOPAC library, luminescence reporter (AID 2774);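 note: values are relative to mean of DMSO wells on each plate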", "settings": "circadian reporter cells, at 7 µM, actives lie on both sides"}, "[6]": {"biological_target": "Calcium-dependent protein kinase 1 (Plasmodium falciparum (isolate 3D7)) (UniProt P62344)", "sequence (P62344 whole entry, looked up)": "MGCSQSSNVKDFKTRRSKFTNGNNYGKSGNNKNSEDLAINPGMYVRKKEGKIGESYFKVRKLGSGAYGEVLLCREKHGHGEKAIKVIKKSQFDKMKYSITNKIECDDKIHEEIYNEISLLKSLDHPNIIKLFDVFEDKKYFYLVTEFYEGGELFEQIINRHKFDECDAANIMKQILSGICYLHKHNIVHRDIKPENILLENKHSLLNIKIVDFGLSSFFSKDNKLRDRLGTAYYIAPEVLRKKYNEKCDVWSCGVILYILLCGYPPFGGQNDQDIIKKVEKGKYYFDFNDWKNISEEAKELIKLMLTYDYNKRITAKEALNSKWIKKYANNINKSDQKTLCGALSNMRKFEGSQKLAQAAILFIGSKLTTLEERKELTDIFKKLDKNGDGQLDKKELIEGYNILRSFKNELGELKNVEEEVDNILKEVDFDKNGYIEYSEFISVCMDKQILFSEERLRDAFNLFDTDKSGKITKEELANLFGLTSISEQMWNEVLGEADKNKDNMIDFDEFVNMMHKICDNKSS", "test": "PfCDPK1 kinase inhibitors, biochemical, TCAMS library (AID 1159585; cut-off not given, nearly all actives have IC50 up to about 0.98 µM;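 note: inhibitors leave more ATP so luminescence rises with inhibition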)", "settings": "recombinant PfCDPK1, Kinase-Glo ATP depletion luminescence"}, "[7]": {"biological_target": "Plasmodium falciparum protein kinase 6 (PK6, PF3D7_1337100) (UniProt Q8IDW1)", "sequence (Q8IDW1 1-305)": "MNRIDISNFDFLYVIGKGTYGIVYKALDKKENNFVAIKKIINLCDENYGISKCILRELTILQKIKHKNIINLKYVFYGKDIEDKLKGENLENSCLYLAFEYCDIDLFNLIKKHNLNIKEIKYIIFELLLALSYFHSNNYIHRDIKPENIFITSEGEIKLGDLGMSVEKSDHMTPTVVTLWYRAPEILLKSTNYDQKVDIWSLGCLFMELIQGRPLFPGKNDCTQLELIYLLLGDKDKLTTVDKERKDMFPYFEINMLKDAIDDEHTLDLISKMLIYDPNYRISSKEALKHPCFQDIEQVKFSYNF", "test": "PfPK6 kinase inhibitors, biochemical, TCAMS library (AID 1159586)", "settings": "recombinant PfPK6, Kinase-Glo ATP depletion luminescence"}, "[8]": {"biological_target": "Protein kinase 7 (PK7), Plasmodium falciparum 3D7 (PF3D7_0213400) (UniProt Q7YTF7)", "sequence (Q7YTF7 1-343)": "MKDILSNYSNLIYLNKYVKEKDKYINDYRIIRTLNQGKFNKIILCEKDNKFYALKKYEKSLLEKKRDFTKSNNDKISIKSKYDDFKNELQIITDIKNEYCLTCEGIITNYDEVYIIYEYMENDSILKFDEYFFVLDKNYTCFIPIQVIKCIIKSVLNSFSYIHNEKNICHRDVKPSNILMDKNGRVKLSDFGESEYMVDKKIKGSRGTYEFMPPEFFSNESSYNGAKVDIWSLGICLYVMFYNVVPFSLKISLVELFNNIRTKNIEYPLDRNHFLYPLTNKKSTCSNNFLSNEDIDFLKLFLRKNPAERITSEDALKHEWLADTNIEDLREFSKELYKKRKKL", "test": "inhibition of Plasmodium PK7 catalytic activity – biochemical, TCAMS antimalarial set, Kinase-Glo luminescence (AID 1159587)", "settings": "recombinant PfPK7, Kinase-Glo ATP depletion luminescence"}, "[9]": {"test": "viability loss in pontine glioma line – cell-based, SU-DIPG-XIII, MIPE5.0, CellTiter-Glo, qHTS, dose response (AID 1347064; cut-off not given, nearly all actives have AC50 up to about 23 µM;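 for AC50: cells exposed to compound for 48 hours before the viability read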)", "settings": "CellTiter-Glo ATP luminescence"}, "[10]": {"tested_on": "Aerobactin synthetase IucA (Klebsiella pneumoniae)", "test": "inhibition of K. pneumoniae IucA enzyme – biochemical, Tocris library, absorbance (AID 1345561);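 note: 100% = enzyme without compound and 0% = no enzyme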", "settings": "purified IucA enzyme assay, absorbance (OD) read-out; stronger effect = lower value; concentration not given here"}, "[11]": {"test": "P. berghei load reduction in hepatocytes – cell-based, HepG2, luciferase luminescence, HepG2 viability, primary screen (AID 624349; in the data active = parasite load remaining mostly below about 12%, no sharp cut-off; inactive = mostly above about 10%;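 note: 100% = mean of DMSO negative control wells on the same plate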)", "settings": "P. berghei liver stage in HepG2, luciferase luminescence, concentration not given here; parasite load remaining: stronger effect = lower value; viability: measured here: HepG2 viability without parasites"}, "[12]": {"tested_on": "Neuropilin-2 / VEGF-C interaction (human)", "test": "small molecules blocking Neuropilin-2/VEGF-C interaction – biochemical, microplate binding format, z-score (AID 743281)", "settings": "microplate NRP2/VEGF-C binding assay; stronger effect = lower value"}, "[13]": {"test": "compounds altering HSF1 focus formation in cells – imaging, Selleck Cancer Library (AID 1347162; in the data active = plate-normalised HSF1 focus index below about 0.46)", "settings": "human cells, HSF1 nuclear foci imaging, at 10 µM; SSMD: measured here: HSF1 foci SSMD mean; cell count: measured here: cell number; plate-normalised HSF1 focus index: stronger effect = lower value"}, "[14]": {"test": "chitosan synthesis blockers in C. neoformans – flow cytometry, Cibacron Brilliant Red staining (AID 1347148);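 note: compound exposure lasted three days at 37 degrees C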", "settings": "Cryptococcus neoformans chitosan, stronger effect = lower value; at 99.1 µM unless noted"}}, "note": "Several values for one entry are separate records, joined by “and”; a condition that tells them apart may be missing. Identical values can stand only once. Results filed as inconclusive are left out. For some of these results: Potency and affinity values are given separately. Activity calls are given as the source filed them. Unless noted, the rule behind the calls is not given here.", "data": [{"molecule": "CCN(CC)CCCC(C)Nc1ccnc2cc(Cl)ccc12", "note": "(configuration not stated)", "values": [{"measurement": "fluorescence slope change", "setting": "[1]", "result": "-4.1% (inactive)"}, {"measurement": "growth inhibition", "setting": "[2]", "result": "96% (active)"}, {"measurement": "inhibition", "setting": "[3]", "result": "-1% (inactive)"}, {"measurement": "growth inhibition", "setting": "[4]", "result": "100% (active)"}, {"measurement": "period change", "setting": "[5]", "result": "0.02 h (inactive)"}, {"measurement": "outcome", "setting": "[6]", "result": "inactive"}, {"measurement": "outcome", "setting": "[7]", "result": "inactive"}, {"measurement": "outcome", "setting": "[8]", "result": "inactive"}, {"measurement": "outcome", "setting": "[9]", "result": "inactive"}]}, {"molecule": "CN(C)CCCN1c2ccccc2CCc2ccc(Cl)cc21", "values": [{"measurement": "fluorescence slope change", "setting": "[1]", "result": "179% (active)"}, {"measurement": "period change", "setting": "[5]", "result": "-0.12 h (inactive)"}, {"measurement": "remaining activity", "setting": "[10]", "result": "96.8% (inactive)"}, {"measurement": "outcome", "setting": "[9]", "result": "inactive"}]}, {"molecule": "CCC1(c2ccccc2)C(=O)NCNC1=O", "values": [{"measurement": "period change", "setting": "[5]", "result": "-0.19 h (inactive)"}, {"measurement": "remaining activity", "setting": "[10]", "result": "91.8% (inactive)"}, {"measurement": "outcome", "setting": "[9]", "result": "inactive"}]}, {"molecule": "CC1=C(CC(=O)O)c2cc(F)ccc2/C1=C\\c1ccc(S(C)=O)cc1", "note": "(configuration not stated)", "values": [{"measurement": "period change", "setting": "[5]", "result": "0.265 h (inactive)"}, {"measurement": "remaining activity", "setting": "[10]", "result": "115% (inactive)"}]}, {"molecule": "CC[C@H]1CN2CCc3cc(OC)c(OC)cc3[C@@H]2C[C@@H]1C[C@H]1NCCc2cc(OC)c(OC)cc21", "values": [{"measurement": "growth inhibition", "setting": "[2]", "result": "99% (active)"}, {"measurement": "inhibition", "setting": "[3]", "result": "-3% (inactive)"}, {"measurement": "growth inhibition", "setting": "[4]", "result": "101% (active)"}, {"measurement": "period change", "setting": "[5]", "result": "0 h (inactive)"}, {"measurement": "parasite load remaining", "setting": "[11]", "result": "-66.8% (active)"}, {"measurement": "viability", "setting": "[11]", "result": 76.3, "unit": "%"}, {"measurement": "outcome", "setting": "[6]", "result": "inactive"}, {"measurement": "outcome", "setting": "[7]", "result": "inactive"}, {"measurement": "outcome", "setting": "[8]", "result": "inactive"}, {"measurement": "AC50", "setting": "[9]", "result": "0.166 µM (active)"}]}, {"molecule": "Cc1noc(NS(=O)(=O)c2ccc(N)cc2)c1C", "values": [{"measurement": "remaining activity", "setting": "[10]", "result": "91.4% (inactive)"}]}, {"molecule": "CCOC(=O)[C@H](CCc1ccccc1)N[C@H]1CCc2ccccc2N(CC(=O)O)C1=O", "values": [{"measurement": "parasite load remaining", "setting": "[11]", "result": "126% (inactive) and 36.1% (inactive) and 94.6% (inactive)"}, {"measurement": "viability", "setting": "[11]", "result": "90.1% and 91.8% and 66.1%"}, {"measurement": "z-score", "setting": "[12]", "result": "-0.908 (inactive)"}, {"measurement": "remaining activity", "setting": "[10]", "result": "104% (inactive)"}, {"measurement": "outcome", "setting": "[9]", "result": "inactive"}]}, {"molecule": "CC(C)C(=O)Nc1ccc([N+](=O)[O-])c(C(F)(F)F)c1", "values": [{"measurement": "fluorescence slope change", "setting": "[1]", "result": "60.9% (active)"}, {"measurement": "period change", "setting": "[5]", "result": "-0.165 h (inactive)"}, {"measurement": "outcome", "setting": "[9]", "result": "inactive"}, {"measurement": "SSMD", "setting": "[13]", "result": 1.17}, {"measurement": "cell count", "setting": "[13]", "result": 6660}, {"measurement": "plate-normalised HSF1 focus index", "setting": "[13]", "result": "1.06 (inactive)"}]}, {"molecule": "NNC(=O)c1ccncc1", "values": [{"measurement": "fluorescence slope change", "setting": "[1]", "result": "55.1% (active)"}]}, {"molecule": "CCOC(=O)C1=C(C)NC(C)=C(C(=O)OC)C1c1cccc([N+](=O)[O-])c1", "note": "(configuration not stated)", "values": [{"measurement": "period change", "setting": "[5]", "result": "0.21 h (inactive)"}, {"measurement": "z-score", "setting": "[12]", "result": "0.0382 (inactive)"}, {"measurement": "remaining activity", "setting": "[10]", "result": "111% (inactive)"}, {"measurement": "fold fluorescence", "setting": "[14]", "result": "5.19 [at 138.7 µM] (inactive)"}]}, {"molecule": "NCCc1ccc(O)c(O)c1", "values": [{"measurement": "period change", "setting": "[5]", "result": "-0.01 h (inactive)"}, {"measurement": "parasite load remaining", "setting": "[11]", "result": "36.4% (inactive) and 34.7% (inactive) and 21% (inactive)"}, {"measurement": "viability", "setting": "[11]", "result": "120% and 74.1% and 206%"}]}, {"molecule": "Oc1c(Cl)cc(Cl)c2cccnc12", "values": [{"measurement": "parasite load remaining", "setting": "[11]", "result": "-2.47% (inactive) and 0.685% (inactive)"}, {"measurement": "viability", "setting": "[11]", "result": "56.8% and 69.6%"}, {"measurement": "AC50", "setting": "[9]", "result": "11.8 µM (active)"}]}, {"molecule": "OC(Cn1cncn1)(Cn1cncn1)c1ccc(F)cc1F", "values": [{"measurement": "outcome", "setting": "[9]", "result": "inactive"}]}]}
